About 25 (0.01%) of roughly 200,000 compounds were called active. A call without a number means that no potency is given here. Roughly 23% stayed inconclusive and do not appear here. The call rests on the fitted dose curve; in most records, active means well fitted inhibition curve with a large enough effect in the signal ratio, with a control signal flat (not every such curve was filed as active); inconclusive means small, poorly fitted or top-dose-only effect, or effect the other way, or a change in a side signal; inactive means flat fitted curve, though single readings scatter; the % refers to the signal ratio. Many of the other results were omitted from the sample, so actives are more common in it than they were.
Potency means the concentration at half of the fitted maximal effect.

The nature of the assay: qHTS Assay for Modulators of Lamin A Splicing. As to conditions: HeLa LMNA splicing GFP/RFP minigene ratio, 48 h; series mostly up to 46 µM. The text has this: NCGC Assay Overview: Hutchinson-Gilford Progeria Syndrome (HGPS) is a pediatric premature aging disease caused by a spontaneous mutation in the lamin A/C (LMNA) gene. The mutation activates a cryptic splice site in the LMNA pre-mRNA which results in production of a pre-lamin A protein that cannot be processed properly. The mutant protein accumulates in the nucleus and negatively affects numerous cellular functions. Correction of the splicing defect in HGPS patient cells using a targeted oligonucleotide (exo11) leads to reversal of the cellular disease phenotypes. To identify small molecule modulators of aberrant LMNA splicing, a homogenous assay was constructed in HeLa cells that used a GFP containing minigene to report on correction of aberrant splicing in lamin A and a RFP (DsRed2) to report on cell viability, uniformity and nonspecific effects on the assay signal. This assay was adapted to laser-scanning microplate cytometry (Acumen, TTP Labtech) where miniaturization of the assay to a 1,536-well plate format was possible. References: Bowen, W. P.; Wylie, P. G. Application of Laser-Scanning Fluorescence Microplate Cytometry in High Content Screening. Assay Drug Dev Technol 2006;4:209-221. Scaffidi P, Misteli T. Reversal of the cellular phenotype in the premature aging disease Hutchinson-Gilford progeria syndrome. Nat.
NCGC Assay Protocol Summary: Reagents/Controls: Stable clones expressing DsRed2 and lamin A-EGFP were generated by Cell and Molecular Technologies in S3 HeLa cells. HeLa cells were prepared for the assay when they were 70-90% confluent. The cells were counted and resuspended in Opti-MEM I (no phenol red; Gibco), 2% FBS, 1% penicillin/ streptomycin (Gibco) at concentration of 120 cells/uL concentration. The suspension was passed through a Falcon basket filter with pore size 40um (Beckton Dickson). Control titrations: column […] 1536-well plate contained a sixteen point titration (1:2 dilutions) in duplicate of ancitabine (Sigma: A8598) beginning at 40 uM final concentration. Column 2 contained a sixteen point titration (1:2 dilutions) of cycloheximide beginning at 1.4 mM final concentration. Column 3 contained ancitabine at 40 uM and column 4 contained was the vehicle control (0.5% DMSO final concentration). Assay Steps: 5 uL of HeLa cells were plated in Aurora LoBase black clear bottom (cyclic-olefin polymer) 1536-well plates at a final density of 600 cells/well. Controls and library compounds were added with a 1536-well pin array using the Kalypsys pin-tool. The plates were then incubated for 48 hrs in a cell-culture incubator (37 °C; 5% CO2, 98% humidity). Following incubation the plates were read on the Acumen Explorer using the 488 nm laser. Data was collected on objects between 10 and 100 um in size. Cell objects were defined by a 15 um width x 10 um depth filter. The ratio of the total object intensity in PMT1 (500-530 nm emission; GFP) over PMT3 (575-640 nm emission; RFP) was calculated for analysis. Keywords: NIH Roadmap, MLSCN, MLI, MLSMR, qHTS, NCGC, lamin A, Progeria, RNA splicing.
(In qHTS, concentration-response curves come from the screen itself.)
Consider `CC1(C)CC(CNCCC(c2ccc(F)cc2)c2ccco2)CCO1` (centres undefined), for which the ratio change, negative = inhibition entry was “inactive”.
As for `CSc1ccc(S(=O)(=O)NC2CCCCC2)cc1`, the ratio change, negative = inhibition result was “inactive”.
Same read-out and setting: under `O=C(Nc1ccc(Br)cn1)c1ccc([N+](=O)[O-])cc1Cl` stands “inactive”; under `COc1ccc(S(=O)(=O)NCC2CCCN(C(=O)c3occc3C)C2)cc1` (centres undefined), “inactive”; under `COc1ccc(CNC(=O)COCc2cc(-c3cccs3)on2)cc1OC`, “inactive”.
Consider `CC(C)(C)NC(=O)Cn1cnc2cc([N+](=O)[O-])ccc2c1=O`, for which the ratio change, negative = inhibition result was “inactive”.
In the case of `COc1ccc(-c2cn3cccnc3n2)cc1`, the ratio change, negative = inhibition entry was “inactive”.
`CN1CCN(/N=C2/C(=O)Nc3ccc([N+](=O)[O-])cc32)CC1`: the ratio change, negative = inhibition entry was “inactive”.
On the same count and under the same terms, under `CCOc1ccccc1N1CCN(C(=O)COc2ccc3c(C)cc(=O)oc3c2)CC1` stands “inactive”; under `O=C(Nc1ccc(C(=O)OCc2cc(=O)n3nc(C4CC4)sc3n2)cc1)c1ccc(F)cc1`, “inactive”.
In the case of `Cc1c(-c2cccc(NC(=O)C(C)(C)C)c2)nc2ncccn12`, the ratio change, negative = inhibition entry was “inactive”.
On to `CC12CN(NC(=O)c3ccc(Cl)cc3)C3(C#N)CC1CCC23C` (centres undefined), for which the ratio change, negative = inhibition result was “inactive”.
For `Cn1sc(=O)c2cc(S(=O)(=O)NC3CC3)ccc21`, the Potency is 11.2 µM (active).
For the compound `CN1CCN(C(CNC(=O)c2ccccc2F)c2ccc3c(c2)OCO3)CC1` (centres undefined), the ratio change, negative = inhibition result was “inactive”.
Consider `Cc1ccccc1-n1nc(SCC(=O)O)sc1=S`, for which the ratio change, negative = inhibition result is “inactive”.
On to `CCCCCN(C(=O)NC(=O)Nc1cccc(C)c1C)S(C)(=O)=O`, for which the ratio change, negative = inhibition entry was “inactive”.
Regarding `COc1ccc(Cc2n[nH]c(=S)n2NC(=O)Nc2ccc(C)cc2)cc1`, the ratio change, negative = inhibition entry is “inactive”.
On to `Cc1ccc2c(c1)C1CN(C)CCC1N2C(=S)Nc1ccc(OC(F)F)cc1` (centres undefined), for which the ratio change, negative = inhibition entry is “inactive”.
In the case of `CCN(Cc1ccccc1)S(=O)(=O)c1ccc2c(c1)CCCN2C(C)=O`, the ratio change, negative = inhibition entry is “inactive”.
With `CCOCCc1nn2c(=O)cc(COC(=O)CNC(=O)c3ccc(C(C)(C)C)cc3)nc2s1`, the ratio change, negative = inhibition result is “inactive”.
Still for that read-out and setting: under `COc1cccc(CN(C)CC(=O)Nc2ccccc2C(=O)Nc2ccccc2)c1` stands “inactive”; under `CC1CCC(NS(=O)(=O)c2ccc3c(c2)n(C)c(=O)c(=O)n3C)CC1` (centres undefined), “inactive”; under `COc1ccccc1CNC(=O)c1ccccc1NC(=O)c1nsc2ccccc12`, “inactive”.
Consider `OC(COc1ccc(CN2CCSCC2)cc1)CN1CCCCC1` (centres undefined), for which the ratio change, negative = inhibition entry was “inactive”.
With `CCc1ccc(NC(=O)c2nn(-c3ccc(C)cc3)c(=O)n(C)c2=O)cc1`, the ratio change, negative = inhibition result is “inactive”.
Regarding `COc1c(C=O)c(CCN(C)C(=O)c2ccc(F)cc2)cc2c1OCO2`, the ratio change, negative = inhibition result is “inactive”.
As for `Cc1onc(-c2ccccc2)c1C(=O)Nc1ccccc1C#N`, the ratio change, negative = inhibition was 9.17% [at 46.1 µM] (inactive).
`Cc1c(CCNC(=O)c2ccc(C(F)(F)F)cc2)sc2nc(-c3ccc(F)cc3)nn12`: the ratio change, negative = inhibition entry is “inactive”.
Turning to `Cc1ccc(S(=O)(=O)CC(=O)Nc2c(C)n(C)n(-c3ccccc3)c2=O)cc1`, the ratio change, negative = inhibition entry is “inactive”.
